These targets were tested with CN[C@@H]1C[C@H]2O[C@@](C)([C@@H]1OC)n1c3ccccc3c3c4c(c5c6ccccc6n2c5c31)C(=O)NC4 [staurosporine] (assay: log2 fold change of tryptic peptide abundance, ligand vs vehicle (limited proteolysis) (log2 ratio); higher = more trypsin-susceptible (destabilized)). Conditions: ligand concentration: 20 uM; sample: mouse liver crude lysate; replicate design: treated separately.
Sequence of UniProt P26443 (P26443 whole entry): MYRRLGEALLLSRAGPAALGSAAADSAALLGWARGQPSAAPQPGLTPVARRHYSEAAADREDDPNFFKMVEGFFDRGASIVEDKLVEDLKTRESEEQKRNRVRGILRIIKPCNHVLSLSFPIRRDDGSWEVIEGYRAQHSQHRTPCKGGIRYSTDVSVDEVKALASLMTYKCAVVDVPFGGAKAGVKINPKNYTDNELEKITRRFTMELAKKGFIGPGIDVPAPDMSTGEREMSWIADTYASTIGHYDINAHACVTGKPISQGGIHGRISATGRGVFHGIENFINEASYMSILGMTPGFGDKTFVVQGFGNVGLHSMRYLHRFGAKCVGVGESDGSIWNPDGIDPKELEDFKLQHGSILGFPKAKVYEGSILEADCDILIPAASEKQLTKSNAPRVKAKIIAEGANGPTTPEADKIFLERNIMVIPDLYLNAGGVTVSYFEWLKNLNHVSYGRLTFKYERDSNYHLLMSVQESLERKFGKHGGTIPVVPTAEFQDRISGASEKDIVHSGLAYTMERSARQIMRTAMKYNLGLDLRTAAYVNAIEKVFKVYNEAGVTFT
Sequence of UniProt P26149 (P26149 whole entry): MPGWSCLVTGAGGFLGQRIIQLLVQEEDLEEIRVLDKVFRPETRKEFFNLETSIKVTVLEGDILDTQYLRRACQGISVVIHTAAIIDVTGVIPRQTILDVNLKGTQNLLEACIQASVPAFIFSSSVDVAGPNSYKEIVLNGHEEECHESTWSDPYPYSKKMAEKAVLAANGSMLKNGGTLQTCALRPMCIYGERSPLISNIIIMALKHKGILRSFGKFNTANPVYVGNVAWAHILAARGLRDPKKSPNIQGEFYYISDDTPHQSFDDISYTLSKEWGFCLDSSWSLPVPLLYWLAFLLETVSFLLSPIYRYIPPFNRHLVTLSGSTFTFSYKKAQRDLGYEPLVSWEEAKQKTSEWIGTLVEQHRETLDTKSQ
Sequence of UniProt O55137 (O55137 whole entry): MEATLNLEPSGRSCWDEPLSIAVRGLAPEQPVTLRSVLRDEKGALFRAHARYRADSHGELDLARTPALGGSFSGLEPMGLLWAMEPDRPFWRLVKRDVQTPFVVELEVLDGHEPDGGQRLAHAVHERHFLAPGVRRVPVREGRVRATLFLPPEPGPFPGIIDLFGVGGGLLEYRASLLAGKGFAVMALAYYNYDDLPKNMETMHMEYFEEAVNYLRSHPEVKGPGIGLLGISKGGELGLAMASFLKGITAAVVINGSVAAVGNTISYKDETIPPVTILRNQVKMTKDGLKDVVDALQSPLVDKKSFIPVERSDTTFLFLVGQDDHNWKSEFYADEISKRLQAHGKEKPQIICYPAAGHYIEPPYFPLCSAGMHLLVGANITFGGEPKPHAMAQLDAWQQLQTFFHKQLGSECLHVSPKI
Sequence of UniProt Q04735 (Q04735 whole entry): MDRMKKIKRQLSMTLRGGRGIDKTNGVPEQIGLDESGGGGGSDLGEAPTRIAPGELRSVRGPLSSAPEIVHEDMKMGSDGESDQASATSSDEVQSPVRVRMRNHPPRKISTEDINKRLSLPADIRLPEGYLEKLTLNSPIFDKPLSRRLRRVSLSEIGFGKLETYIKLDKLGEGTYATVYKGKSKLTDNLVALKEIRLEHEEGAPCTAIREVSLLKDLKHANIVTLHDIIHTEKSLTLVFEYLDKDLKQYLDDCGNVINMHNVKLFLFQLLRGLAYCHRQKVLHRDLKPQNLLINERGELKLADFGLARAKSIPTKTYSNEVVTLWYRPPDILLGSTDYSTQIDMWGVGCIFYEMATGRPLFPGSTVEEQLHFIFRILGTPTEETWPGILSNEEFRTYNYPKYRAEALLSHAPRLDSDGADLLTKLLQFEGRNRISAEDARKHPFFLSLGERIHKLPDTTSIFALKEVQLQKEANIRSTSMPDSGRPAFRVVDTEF
Sequence of UniProt O35469 (O35469 whole entry): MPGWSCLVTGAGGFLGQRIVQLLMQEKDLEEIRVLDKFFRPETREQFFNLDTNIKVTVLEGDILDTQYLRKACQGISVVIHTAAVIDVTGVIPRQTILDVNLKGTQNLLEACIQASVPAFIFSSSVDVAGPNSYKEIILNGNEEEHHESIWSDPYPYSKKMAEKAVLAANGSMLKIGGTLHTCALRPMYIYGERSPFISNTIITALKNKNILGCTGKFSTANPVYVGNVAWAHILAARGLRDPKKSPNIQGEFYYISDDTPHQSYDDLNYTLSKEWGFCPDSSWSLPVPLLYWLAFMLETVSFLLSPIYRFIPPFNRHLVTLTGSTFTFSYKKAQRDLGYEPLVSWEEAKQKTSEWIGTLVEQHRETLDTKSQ
Sequence of UniProt Q61037 (Q61037 whole entry): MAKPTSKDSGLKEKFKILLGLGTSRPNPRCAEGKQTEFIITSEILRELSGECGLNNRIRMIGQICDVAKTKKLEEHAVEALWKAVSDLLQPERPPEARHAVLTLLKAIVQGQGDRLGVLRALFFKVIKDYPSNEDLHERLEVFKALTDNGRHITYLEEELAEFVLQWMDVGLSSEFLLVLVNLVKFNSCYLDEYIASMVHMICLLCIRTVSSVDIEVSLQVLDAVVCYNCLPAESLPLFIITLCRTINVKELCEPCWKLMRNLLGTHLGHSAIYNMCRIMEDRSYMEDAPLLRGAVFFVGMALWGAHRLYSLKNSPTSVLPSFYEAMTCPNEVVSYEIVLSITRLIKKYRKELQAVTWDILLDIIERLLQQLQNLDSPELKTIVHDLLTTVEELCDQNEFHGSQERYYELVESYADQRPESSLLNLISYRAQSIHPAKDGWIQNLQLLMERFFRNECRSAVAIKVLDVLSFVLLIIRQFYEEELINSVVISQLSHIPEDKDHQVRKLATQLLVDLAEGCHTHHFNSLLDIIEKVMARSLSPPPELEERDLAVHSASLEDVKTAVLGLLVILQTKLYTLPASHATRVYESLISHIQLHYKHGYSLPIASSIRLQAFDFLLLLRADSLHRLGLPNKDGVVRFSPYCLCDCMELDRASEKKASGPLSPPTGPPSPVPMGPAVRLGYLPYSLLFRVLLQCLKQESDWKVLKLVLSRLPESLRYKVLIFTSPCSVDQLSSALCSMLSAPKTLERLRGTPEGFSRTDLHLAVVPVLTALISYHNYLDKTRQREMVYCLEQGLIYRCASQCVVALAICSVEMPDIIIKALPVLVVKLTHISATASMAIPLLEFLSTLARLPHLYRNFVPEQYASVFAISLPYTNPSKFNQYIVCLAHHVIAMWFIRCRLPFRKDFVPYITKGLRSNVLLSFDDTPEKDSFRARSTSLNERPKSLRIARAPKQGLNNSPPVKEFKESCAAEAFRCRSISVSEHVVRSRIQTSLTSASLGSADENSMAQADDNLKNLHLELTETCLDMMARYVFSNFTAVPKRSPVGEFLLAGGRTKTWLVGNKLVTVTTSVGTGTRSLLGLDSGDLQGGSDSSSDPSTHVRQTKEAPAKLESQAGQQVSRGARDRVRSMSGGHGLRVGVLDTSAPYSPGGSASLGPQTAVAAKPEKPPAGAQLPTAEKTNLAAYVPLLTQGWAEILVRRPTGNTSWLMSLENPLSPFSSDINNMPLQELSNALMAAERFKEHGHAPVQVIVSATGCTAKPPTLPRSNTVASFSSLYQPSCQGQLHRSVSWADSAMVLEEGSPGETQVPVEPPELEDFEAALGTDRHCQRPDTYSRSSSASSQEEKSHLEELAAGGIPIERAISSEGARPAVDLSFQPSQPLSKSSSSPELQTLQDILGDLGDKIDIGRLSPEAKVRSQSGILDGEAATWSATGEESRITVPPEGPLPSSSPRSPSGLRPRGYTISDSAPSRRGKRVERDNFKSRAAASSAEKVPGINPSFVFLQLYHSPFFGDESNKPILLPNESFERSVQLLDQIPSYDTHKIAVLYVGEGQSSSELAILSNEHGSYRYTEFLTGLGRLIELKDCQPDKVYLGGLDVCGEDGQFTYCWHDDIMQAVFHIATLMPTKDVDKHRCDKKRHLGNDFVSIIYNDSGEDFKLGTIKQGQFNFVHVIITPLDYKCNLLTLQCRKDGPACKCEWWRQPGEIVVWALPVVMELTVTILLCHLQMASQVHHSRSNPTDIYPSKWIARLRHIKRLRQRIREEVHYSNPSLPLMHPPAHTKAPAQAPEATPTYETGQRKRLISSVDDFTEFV
Sequence of UniProt Q9WV55 (Q9WV55 whole entry): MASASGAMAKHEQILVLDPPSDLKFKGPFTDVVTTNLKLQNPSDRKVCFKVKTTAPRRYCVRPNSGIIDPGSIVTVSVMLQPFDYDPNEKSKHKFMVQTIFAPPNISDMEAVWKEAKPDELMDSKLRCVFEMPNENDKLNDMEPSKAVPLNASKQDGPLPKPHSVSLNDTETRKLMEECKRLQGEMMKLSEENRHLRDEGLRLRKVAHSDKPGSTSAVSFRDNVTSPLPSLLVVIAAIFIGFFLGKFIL
Sequence of UniProt P31324 (P31324 whole entry): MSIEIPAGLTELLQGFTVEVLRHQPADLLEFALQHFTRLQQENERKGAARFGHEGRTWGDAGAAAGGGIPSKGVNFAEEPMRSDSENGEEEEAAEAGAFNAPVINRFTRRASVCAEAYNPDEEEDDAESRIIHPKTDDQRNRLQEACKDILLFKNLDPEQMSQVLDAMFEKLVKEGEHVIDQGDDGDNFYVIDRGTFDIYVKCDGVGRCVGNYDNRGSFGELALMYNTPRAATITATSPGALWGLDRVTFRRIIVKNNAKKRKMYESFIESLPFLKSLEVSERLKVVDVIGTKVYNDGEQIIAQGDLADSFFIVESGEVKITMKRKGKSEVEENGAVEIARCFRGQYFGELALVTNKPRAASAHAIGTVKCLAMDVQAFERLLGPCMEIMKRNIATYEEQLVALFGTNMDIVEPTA
Sequence of UniProt Q8VDP6 (Q8VDP6 whole entry): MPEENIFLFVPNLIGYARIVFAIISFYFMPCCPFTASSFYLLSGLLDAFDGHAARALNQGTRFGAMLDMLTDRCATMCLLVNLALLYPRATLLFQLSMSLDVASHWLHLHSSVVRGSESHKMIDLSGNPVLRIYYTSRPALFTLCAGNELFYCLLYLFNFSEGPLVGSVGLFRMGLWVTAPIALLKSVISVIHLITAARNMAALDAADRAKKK
With “UniProt P24549 (peptide sequence: SVDDVIKR, peptide start residue: 413)” the log2 fold change was -0.205. “UniProt O89112 (peptide sequence: AFPNPYADYNK, peptide start residue: 5)” gave a log2 fold change of 0.594. “UniProt Q6ZQ89 (peptide sequence: FIHQECLVQWLK, peptide start residue: 34)” gave a log2 fold change of 0.572. “UniProt Q91YQ1 (peptide sequence: STVGVDFALK, peptide start residue: 38)” showed a log2 fold change of 0.602. “UniProt P26149 (peptide sequence: YIPPFNR, peptide start residue: 311)” was tested, and the log2 fold change was 0.476. “UniProt P70268 (peptide sequence: EGMGYGDR, peptide start residue: 805)” gave a log2 fold change of -3.03. Target “UniProt Q9CYH2 (peptide sequence: LGVWYNSFR, peptide start residue: 145)” has a log2 fold change of -2.12. With “UniProt Q6PDI5 (peptide sequence: NLTSNMWR, peptide start residue: 1165)” the log2 fold change was 0.284. Target “UniProt P11440 (peptide sequence: IGEGTYGVVYK, peptide start residue: 10)” has a log2 fold change of -2.03. With “UniProt Q9CQE1 (peptide sequence: HWSHEDPR, peptide start residue: 211)” the log2 fold change was -0.522. Target “UniProt Q9Z1R3 (peptide sequence: TEGRPDMK, peptide start residue: 115)” has a log2 fold change of 1.56. For “UniProt Q8BRK8 (peptide sequence: DLKPENVLLDAQMNAK, peptide start residue: 139)”, the log2 fold change was -3.83. For “UniProt O55137 (peptide sequence: GLAPEQPVTLR, peptide start residue: 25)”, the log2 fold change was -0.292. “UniProt Q9CQU3 (peptide sequence: YIPFTHGK, peptide start residue: 174)” was tested, and the log2 fold change was 0.278. “UniProt Q91W52 (peptide sequence: LITTWEK, peptide start residue: 203)” showed a log2 fold change of 0.417. “UniProt Q00623 (peptide sequence: TQLAPHSEQMR, peptide start residue: 184)” was tested, and the log2 fold change was 0.455. “UniProt Q9CZW6 (peptide sequence: GASWLGKR, peptide start residue: 64)” gave a log2 fold change of -0.952. With “UniProt P09103 (peptide sequence: EADDIVNWLKK, peptide start residue: 123)” the log2 fold change was 0.314. “UniProt O08605 (peptide sequence: GLPTPQVLQR, peptide start residue: 341)” showed a log2 fold change of 1.06. “UniProt O35469 (peptide sequence: QTILDVNLK, peptide start residue: 95)” showed a log2 fold change of -0.227. “UniProt P26443 (peptide sequence: HYSEAAADREDDPNFFK, peptide start residue: 52)” showed a log2 fold change of 0.262. In the case of “UniProt Q8CIM7 (peptide sequence: GNPESSFNDKNLR, peptide start residue: 287)”, the log2 fold change is reported as -0.562. “UniProt Q8VDP6 (peptide sequence: MIDLSGNPVLR, peptide start residue: 122)” showed a log2 fold change of 0.341. For “UniProt P31532 (peptide sequence: KYFQGLLNR, peptide start residue: 81)”, the log2 fold change was 0.505. Target “UniProt Q04735 (peptide sequence: LEHEEGAPCTAIR, peptide start residue: 154)” has a log2 fold change of -2.38. “UniProt Q8BPM2 (peptide sequence: LLTHTFVGQPGLSR, peptide start residue: 271)” gave a log2 fold change of -1.27. “UniProt Q8C9S4 (peptide sequence: QEIEHLK, peptide start residue: 574)” was tested, and the log2 fold change was -1.24. Work on “UniProt Q3TWW8 (peptide sequence: CSWQDLKDFMR, peptide start residue: 121)” yielded a log2 fold change of 1.07. In the case of “UniProt P42932 (peptide sequence: AIAGTGANVIVTGGK, peptide start residue: 282)”, the log2 fold change is reported as -0.803. “UniProt Q9WV55 (peptide sequence: KVAHSDKPGSTSAVSFR, peptide start residue: 205)” was tested, and the log2 fold change was 0.313. “UniProt Q60855 (peptide sequence: DLKPENILVDRDFHIK, peptide start residue: 138)” showed a log2 fold change of 1.33. “UniProt P31324 (peptide sequence: LKVVDVIGTK, peptide start residue: 284)” showed a log2 fold change of 1.51. For “UniProt Q99J95 (peptide sequence: IGQGTFGEVFK, peptide start residue: 25)”, the log2 fold change was -1. Work on “UniProt Q61037 (peptide sequence: DFVPYITK, peptide start residue: 907)” yielded a log2 fold change of -0.612. Work on “UniProt Q9D826 (peptide sequence: INVCYWR, peptide start residue: 224)” yielded a log2 fold change of 0.236.
